In PubChem BioAssay (NCATS):
Records with an inconclusive call do not appear. Active and inactive are the calls of the source. Calls follow the shape of the dose curve; as a rule, active = well fitted cell-killing curve with a large enough effect; inconclusive = small, poorly fitted or top-dose-only effect; inactive = no such curve, though single readings can be large or run the other way.

Test: qHTS of pediatric cancer cell lines to identify multiple opportunities for drug repurposing: Primary screen for Rh30 cells (AID 1347107); also: nearly all actives have a fitted effect of over 75% in size
Details: Rh30 rhabdomyosarcoma viability, CellTiter-Glo luminescence, 48 h; series mostly up to 46 µM; activity change, negative = cytotoxic: at the top concentration
Source text: Drug repurposing or repositioning has been offered as a strategy for drug development in oncology programs. This approach has special potential for childhood cancers and other rare or orphan diseases, where the expected return on new drug development has been a disincentive to pharmaceuticals.
In this project we exploit the poly-pharmacology of drugs to discover new indications via phenotypic screening of a panel of 19 well-characterized cell lines derived from solid tumors seen in children and adolescents. The goal is to identify approved drugs with previously unrecognized anticancer properties that has the potential to reveal new mechanisms and biological processes involved in carcinogenesis or drug resistance. We employed a titration-based paradigm (quantitative high-throughput screening or qHTS), where all compounds were tested at multiple concentrations for their effect on cell viability. Concentration-response curves (CRCs) were derived directly from the primary screen, and both potency and efficacy values were used to identify compounds with robust bioactivity profiles. We screened the NIH Chemical Genomics Center (NCGC) Pharmaceutical Collection (NPC) and Mechanism Interrogation Plate (MIPE) small molecule collections of approved and investigational compounds against these cell lines; and measured metabolically active cells after 48 hours of compound treatment as a proxy for cell viability.
Assay Submitter: Nathalia J. Martinez, National Center for Advancing Translational Sciences, National Institutes of Health, Rockville, MD, USA; email: natalia.martinez@nih.gov
[1] Shen, M et al. Quantitative high-throughput phenotypic screening of pediatric cancer cell lines identifies multiple opportunities for drug repurposing. Oncotarget 2017 Dec 19;9(4):4758-4772. PMID 29435139.
The cells were obtained from University of North Carolina (UNC), Pediatric Preclinical Testing Program (PPT), and Coriell Institute (CI).
qHTS cell viability assay:
Cells were assayed in growth media at a density of 500-1,000 cells/well. Five microliters of cells were dispensed into 1,536-well, white, solid-bottom, TC-treated plates (Greiner Bio One) using a multidrop dispenser and incubated at 37 degrees C, 5% CO2, under a humidified atmosphere for 5 hours. Twenty-three nanoliters of compounds and controls (neutral control DMSO or positive control bortezomib at final concentration of 2.3 µM) were subsequently transferred by Kalypsys pintool. For primary screens, the MIPE collection was tested at 11-point dilutions (final concentrations range from 0.78 nM to 46 µM) and the NPC collection at 8-point dilutions (final concentrations range from 0.59 nM to 46 µM). Compounds tested in follow-up screens were assayed at 11-point dilutions. Cells were incubated for 48 hours, followed by addition of 3 µL of CellTiter-Glo (Promega). After a 15 min incubation at room temperature, samples were analyzed for luminescence intensity using a ViewLux High-throughput CCD imager equipped with clear filters.
% is scaled to controls: 0 for no effect and ±100 for the full control effect.

Question: For Oc1ccccc1C=NCc1ccccc1, which “activity change, negative = cytotoxic” value is on record?
Answer: 26.5% (inactive)

Question: For COc1ccc(C(=O)c2ccccc2)c(O)c1, which “activity change, negative = cytotoxic” value is on record?
Answer: 20.6% (inactive)

Question: Which “activity change, negative = cytotoxic” value does the source give for Cl/C(=C\n1cncn1)c1ccc(Cl)cc1Cl here?
Answer: 17.9% (inactive)

Question: Which “activity change, negative = cytotoxic” value does the source give for CC(C)(C)NC[C@H](O)COc1cccc2c1CCCC2=O here?
Answer: -3.1% (inactive)

Question: With C=C1c2cccc(O)c2C(O)=C2C(=O)[C@]3(O)C(O)=C(C(N)=O)C(=O)[C@@H](N(C)C)[C@@H]3[C@@H](O)[C@H]12 as the molecule, how does the “activity change, negative = cytotoxic” value read?
Answer: 16.3% (inactive)

Question: Which “activity change, negative = cytotoxic” value does the source give for CCc1cc(Cl)c(OC)c(C(=O)NC[C@@H]2CCCN2CC)c1O here?
Answer: 15.6% (inactive)

Question: Which “activity change, negative = cytotoxic” value does the source give for CCOc1ccc(NC(C)=O)cc1 here?
Answer: -0.764% (inactive)

Question: Which “activity change, negative = cytotoxic” value does the source give for Cc1cc(NS(=O)(=O)c2ccc(N)cc2)nc(C)n1 here?
Answer: 12.6% (inactive)

Question: With CCc1oc2ccccc2c1C(=O)c1cc(I)c(O)c(I)c1 as the molecule, how does the “activity change, negative = cytotoxic” value read?
Answer: 5.36% (inactive)

Question: For NCc1ccccc1Sc1ccccc1CO, which “activity change, negative = cytotoxic” value is on record?
Answer: 16.1% (inactive)

Question: For CCOc1cc(OCC)c(C(=O)CCC(=O)O)cc1OCC, which “activity change, negative = cytotoxic” value is on record?
Answer: 18.9% (inactive)

Question: Which “activity change, negative = cytotoxic” value does the source give for CCCCCCCCCCCCCCC[C@H](O)[C@@H](N)CO here?
Answer: 27.1% (inactive)

Question: Which “activity change, negative = cytotoxic” value does the source give for c1ccc(CC2=NCCN2)cc1 here?
Answer: -8.28% (inactive)

Question: Which “activity change, negative = cytotoxic” value does the source give for C[C@H]1O[C@@H](O[C@H]2CC[C@@]3(C)[C@H](CC[C@@H]4[C@@H]3C[C@@H](O)[C@]3(C)[C@@H](C5=CC(=O)OC5)CC[C@]43O)C2)C[C@H](O)[C@@H]1O[C@H]1C[C@H](O)[C@H](O[C@H]2C[C@H](O)[C@H](O[C@@H]3O[C@H](CO)[C@@H](O)[C@H](O)[C@H]3O)[C@@H](C)O2)[C@@H](C)O1 here?
Answer: -28.3% (inactive)

Question: With CN(Cc1ccc(C(C)(C)C)cc1)Cc1cccc2ccccc12 as the molecule, how does the “activity change, negative = cytotoxic” value read?
Answer: 14% (inactive)

Question: Which “activity change, negative = cytotoxic” value does the source give for O=S(=O)(O)c1ccc(O)cc1 here?
Answer: 15.7% (inactive)

Question: With OC[C@H]1O[C@@H]2O[C@H]3[C@H](O)[C@@H](O)[C@@H](O[C@H]4[C@H](O)[C@@H](O)[C@@H](O[C@H]5[C@H](O)[C@@H](O)[C@@H](O[C@H]6[C@H](O)[C@@H](O)[C@@H](O[C@H]7[C@H](O)[C@@H](O)[C@@H](O[C@H]8[C@H](O)[C@@H](O)[C@@H](O[C@H]1[C@H](O)[C@H]2O)O[C@@H]8CO)O[C@@H]7CO)O[C@@H]6CO)O[C@@H]5CO)O[C@@H]4CO)O[C@@H]3CO as the molecule, how does the “activity change, negative = cytotoxic” value read?
Answer: 4.57% (inactive)

Question: For COP(=O)(OC)OC(c1ccc(Cl)cc1)P(=O)(OC)OC (stereo not given), which “activity change, negative = cytotoxic” value is on record?
Answer: 6.93% (inactive)

Question: For CCO[C@@H]1O[C@H](C(COCc2ccccc2)OCc2ccccc2)[C@H](OCc2ccccc2)[C@H]1O (stereo not given in full), which “activity change, negative = cytotoxic” value is on record?
Answer: 0.919% (inactive)

Question: For NC(=S)N/N=C/c1cccnc1, which “activity change, negative = cytotoxic” value is on record?
Answer: 24% (inactive)

Question: For CC(C)[N+](C)(C)CC(O)COc1cccc2ccccc12 (stereo not given), which “activity change, negative = cytotoxic” value is on record?
Answer: -14.2% (inactive)

Question: For O=C(c1ccc(F)cc1)C1CCN(CCn2c(=S)[nH]c3ccccc3c2=O)CC1, which “activity change, negative = cytotoxic” value is on record?
Answer: 6.53% (inactive)

Question: For CN1CCN(c2cc3c(cc2F)c(=O)c(C(=O)O)cn3-c2ccc(F)cc2)CC1, which “activity change, negative = cytotoxic” value is on record?
Answer: 10.8% (inactive)

Question: Which “activity change, negative = cytotoxic” value does the source give for O=C(CCN1CCN2CCCC2C1)N1c2ccccc2Sc2ccc(Cl)cc21 (stereo not given) here?
Answer: 5.26% [at 16.1 µM] (inactive)

Question: With N=C(N)N1CCc2ccccc2C1 as the molecule, how does the activity change, negative = cytotoxic read?
Answer: 7.74% [at 4.84 µM] (inactive)

Question: With C[N+]1(C)CCC(=C(c2ccccc2)c2ccccc2)CC1 as the molecule, how does the “activity change, negative = cytotoxic” value read?
Answer: -1.53% (inactive)

Question: Which “activity change, negative = cytotoxic” value does the source give for COc1ccc(C(Cl)=C(c2ccc(OC)cc2)c2ccc(OC)cc2)cc1 here?
Answer: -1.18% (inactive)

Question: Which “activity change, negative = cytotoxic” value does the source give for Cc1cccc(C)c1NC(=O)CN1CCCC1 here?
Answer: 17.6% (inactive)

Question: Which “activity change, negative = cytotoxic” value does the source give for C=C[C@H]1CN2CC[C@H]1C[C@@H]2[C@@H](O)c1ccnc2ccc(OC)cc12 here?
Answer: 24.6% (inactive)

Question: Which “activity change, negative = cytotoxic” value does the source give for CCOCCn1c(N2CCCN(C)CC2)nc2ccccc21 here?
Answer: 5.2% (inactive)

Question: Which “activity change, negative = cytotoxic” value does the source give for CCCCNc1ccc(C(=O)OCCOCCOCCOCCOCCOCCOCCOCCOCCOC)cc1 here?
Answer: -14% (inactive)

Question: With COc1cc(NS(=O)(=O)c2ccc(N)cc2)ncn1 as the molecule, how does the “activity change, negative = cytotoxic” value read?
Answer: 21.2% (inactive)

Question: Which “activity change, negative = cytotoxic” value does the source give for CC[C@H](c1ccc(O)cc1)[C@@H](CC)c1ccc(O)cc1 here?
Answer: -4.82% (inactive)

Question: With NCCNC(=O)c1ccc(Cl)cn1 as the molecule, how does the “activity change, negative = cytotoxic” value read?
Answer: 19.2% (inactive)

Question: For NC(=O)C1(N2CCCCC2)CCN(CCCC(=O)c2ccc(F)cc2)CC1, which “activity change, negative = cytotoxic” value is on record?
Answer: 19.8% (inactive)

Question: Which “activity change, negative = cytotoxic” value does the source give for CCC(Cc1c(I)cc(I)c(N)c1I)C(=O)O (stereo not given) here?
Answer: 19.7% (inactive)

Question: For N[C@H](C(=O)O)[C@@H](O)c1ccc(O)c(O)c1, which “activity change, negative = cytotoxic” value is on record?
Answer: 30.4% (inactive)

Question: For CCOC(=O)c1ccc(N)cc1, which “activity change, negative = cytotoxic” value is on record?
Answer: -0.188% (inactive)

Question: Which “activity change, negative = cytotoxic” value does the source give for O=C1c2cccc3c2[C@H](CCC3)CN1[C@@H]1CN2CCC1CC2 here?
Answer: 7.79% (inactive)

Question: Which “activity change, negative = cytotoxic” value does the source give for COc1ccc2c(c1)c1c3n2CCN(C)C3=NCC1 here?
Answer: 26.8% (inactive)
